BRCA1 expr up: increases BRCA1 expression; MCF7-BRCA1-FFLuc reporter, luminescence, 48 h; response scale: scaled: vehicle 0%, 10 µM genistein 100%; Potency, µM (top dose mostly 46.1 µM), for the others: at the highest dose activation, most hits filed as activators; 1.1% of 380,000 active; AID 624202; also: potency is read from the fitted curve at half-maximal effect; nearly all actives have a fitted effect of over 80% in size
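Luminescence from a BRCA1-driven firefly luciferase in MCF7 cells was the read-out, taken 15 min after substrate addition following 48 h compound exposure at 37 °C. Data were normalized to a 10 microM genistein control and DMSO vehicle.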
RORgamma inh: ROR gamma (mouse) transcription inhibition. Potency, µM (titrated, usually from 53.6 µM), inactives show at the top dose activity change, negative = inhibition, usual class: inhibitors. Drosophila S2 Gal4-RORgamma UAS-luciferase reporter, 20 h. 5.4% of 310,000 active. P51450. AID 2551; also: potency is read from the fitted curve at half-maximal effect; % is scaled to controls: 0 for no effect and ±100 for the full control effect; nearly all actives have a fitted effect of over 60% in size
Target sequence (P51450 whole entry, looked up, the tested form may be a part): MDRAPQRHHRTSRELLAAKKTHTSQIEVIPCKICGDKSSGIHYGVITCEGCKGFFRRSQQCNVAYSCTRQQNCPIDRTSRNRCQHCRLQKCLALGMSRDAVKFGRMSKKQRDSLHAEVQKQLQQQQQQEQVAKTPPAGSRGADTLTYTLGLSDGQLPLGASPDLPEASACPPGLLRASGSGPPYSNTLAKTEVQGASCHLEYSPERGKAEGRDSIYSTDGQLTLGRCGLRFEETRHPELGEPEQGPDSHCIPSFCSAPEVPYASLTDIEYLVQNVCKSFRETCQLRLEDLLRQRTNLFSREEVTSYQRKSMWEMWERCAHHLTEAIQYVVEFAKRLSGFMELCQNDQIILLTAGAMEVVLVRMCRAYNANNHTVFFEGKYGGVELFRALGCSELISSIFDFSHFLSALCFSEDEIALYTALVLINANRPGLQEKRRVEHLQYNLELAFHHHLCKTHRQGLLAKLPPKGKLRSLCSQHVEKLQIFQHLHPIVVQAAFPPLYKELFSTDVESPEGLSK
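Schneider cells (Drosophila), stable Gal4 DBD–ROR gamma + UAS-luc; 1 hr cmpd preincubation; Cu2+ induction 700 uM final; 20 hr ambient; luminescence.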
Giardia kill: kills Giardia lamblia; Giardia lamblia trophozoite viability; AID 540267; activity change, % at 7.66 µM, hits read low; 0.15% of 340,000 active; in the data active = activity change below about -80%; inconclusive = between about -30% and that limit;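 also: parasites exposed to compound for two days anaerobically before the ATP read; % is scaled to controls: 0 for no effect and ±100 for the full control effect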
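Giardia lamblia trophozoites (100 cells/well) were incubated with compounds for 48 h at 37 deg C under anaerobic conditions. Viability was read as ATP content by one-step luminescence after 15-30 min at room temperature.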
p53 reactivator: mutant p53 re-activation in reporter cells. H1299 p53-A138V BP100-luciferase reporter, luminescence, 24 h. Potency, µM (highest dose often 92.2 µM), for inactives: at the highest dose activity change, positive = activation, actives largely listed as activators. 0.063% of 320,000 active. AID 504706; also: potency is read from the fitted curve at half-maximal effect; % of control where 0% means no effect; nearly all actives have a fitted effect of over 45% in size
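H1299 (p53-null), stable ts p53-A138V + BP100-Luc; 1000 cells/well, Opti-MEM/10% FBS; cpd 4 pt, 1:5; 24 h, 37 deg C, 5% CO2; detection reagent 10 min RT; luminescence.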
VP16 counter: counter-screen for ROR gamma inhibitors: Gal4-VP16 reporter | Drosophila S2 Gal4-VP16 UAS-luciferase, luminescence, 20 h | Potency, µM (highest dose often 53.6 µM), without a hit: top-dose activity, negative = inhibition, actives largely listed as inhibitors | 3.5% of 310,000 active;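 also: Gal4-VP16 expression switched on by copper sulfate through the metallothionein promoter; potency is read from the fitted curve at half-maximal effect; % is scaled to controls: 0 for no effect and ±100 for the full control effect; nearly all actives have a fitted effect of over 50% in size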
ELG1 repair inh: inhibitors of ELG1-dependent DNA repair in HEK293T cells; Potency, µM (titrated, usually from 46.1 µM), inactives show top-dose activity change, negative = inhibition, most hits filed as inhibitors; HEK293T ELG1-luciferase reporter, luminescence, 16 h; DNA damage induced by 5-fluorouridine; 2.3% of 330,000 active; AID 504467; also: potency is read from the fitted curve at half-maximal effect; % is scaled to controls: 0 for no effect and ±100 for the full control effect; nearly all actives have a fitted effect of over 55% in size
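Quantitative HTS, concentration-response format. 2,000 cells/well co-treated with 5-fluorouridine and compound, 16 hr in 5% CO2 at 37 °C; ONE-Glo luminescence read after 30 min.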
* = called active by the depositor; ? = inconclusive; . = not tested or not shown; [ ] = dose if it differs, or a comment. A selection: hits, their analogues and other compounds. The true share with any hit is near 7.6%. Unless noted, calls follow the shape of the dose curve; as a rule, active = well fitted curve in the direction sought with a large enough effect; inconclusive = small, poorly fitted or top-dose-only effect, or another doubt; inactive = no such curve, though single readings can be large; an effect the other way counts as inactive or inconclusive.

SMILES	BRCA1 expr up	RORgamma inh	Giardia kill	p53 reactivator	VP16 counter	ELG1 repair inh
COc1cc(C(=O)OCC(=O)N2CCCCC2C)cc(NC(=O)c2cccs2)c1OC (configuration not stated)	-18.2%	43.5%	3.8	-0.5%	-20.7%	18.3µM*
O=C(CSc1nnc(-c2n[nH]c3ccccc23)n1-c1ccccc1)Nc1ccccc1Cl	-35.2%	29.4%	8.7	-13.2%	-2.9%	23.1µM*
CCc1cccc(C)c1NC(=O)CSc1nnc(-c2cc3cc(Br)ccc3o2)n1CC	-45.2%	33.4%	13.6	-6.6%	-0.6%	?
Cc1cccc(CS(=O)(=O)Cc2ccc(C(=O)NCCN3CCCCC3C)o2)c1 (configuration not stated)	-5.3%	-34.9%	6.7	-4.4%	0.4%	5.3%
O=C1CCC/C(=N/NC(=O)c2sc3ccccc3c2Cl)C1	29.7%	-40.3%	10.8	5.3%	28.7%	?
Cc1ccc(S(=O)(=O)NCC(=O)N/N=C/c2ccccc2O)cc1	-69.9%	5.62µM*	-17.6	7.8%	?	-19.0%
Cc1cccc(Nc2nnc(SCC(=O)Nc3ccccc3[N+](=O)[O-])s2)c1C	53.5%	17.8µM*	-16.6	2.9%	-14.5%	?
Cc1ccc(/C=C(\C#N)c2nc3ccccc3[nH]2)s1	-51.4%	?	?	?	10µM*	?
CC(C)(C)c1ccc(-c2nnc(N)s2)cc1	?	-24.6%	-29.9	12.4%	-8.8%	?
O=C(N/N=C/c1cccc(OC2CSC2)c1)c1ccccc1O	-23.5%	12.6µM*	-3.6	5.2%	0.0%	?
O=C(CN1C(=O)c2ccccc2S1(=O)=O)NCCC1=CCCCC1	-13.8%	-24.3%	-17.4	18.3%	-8.7%	15.6%
CC(C)C[C@H]1CNC(=S)N1CC1CCN(CCC23CC4CC(CC(C4)C2)C3)CC1	-26.1%	.	9.5	.	.	.
COc1ccc(C2=NOC(C(=O)NCc3cccnc3)C2)cc1 (configuration not stated)	-1.8%	-7.4%	11.7	-0.4%	13.3%	-3.6%
COc1cncc(C#Cc2ccccn2)c1	4.47µM*	.	.	.	.	.
CC(Sc1nc(N)cc(=O)[nH]1)C(=O)Nc1sc2c(c1C#N)CCCC2 (configuration not stated)	-23.8%	38.2%	13.7	-5.6%	-17.7%	8.2µM*
Cc1onc(-c2c(Cl)cccc2Cl)c1C(=O)NC(=S)N1CCOCC1	-19.9%	0.159µM*	?	-1.5%	0.708µM*	-17.4%
CCC(C)(NC=O)C(=O)Nc1c(C)cccc1C (configuration not stated)	-2.1%	-0.3%	13.2	-0.7%	-4.7%	2.3%
Cc1ccccc1N(Cc1cc(=O)[nH]c2ccccc12)C(=O)C(C)C	-12.2%	5.2%	-0.8	-0.8%	-1.4%	8.1%
Cn1nc(C(F)(F)F)c(-c2ccc(Br)cc2)c1NC(=O)CSCC(=O)O	0.5%	3.2%	-1.1	1.6%	-5.0%	6.6%
COC(=O)c1ccccc1NC(=O)CN1CCC(C)CC1	12.1%	8.0%	-24.4	4.9%	-12.3%	-1.3%
CCOC(=O)c1cc(-c2ccccc2)sc1NC(=O)C(C)N1C(=O)NC(C)(c2ccc(Cl)cc2)C1=O (configuration not stated)	-40.5%	15.5%	-13.8	-3.2%	10.5%	25.9µM*
O=C(O)C1C2CCC(CC2)C1C(=O)N1CCN(Cc2ccc(F)cc2)CC1 (configuration not stated)	0.2%	-0.8%	16.9	-6.6%	-10.3%	-1.7%
CCC1(c2ccccc2)ON(c2c(Br)cccc2Br)C1=O (configuration not stated)	-20.7%	.	-14.6	-15.1%	.	?
CCOC(=O)CSc1nc(-c2ccc(OC)cc2)ns1	-3.2%	10µM*	-0.4	-4.3%	-26.5%	?
C=CCSc1nccc(-c2cc(Cl)sc2Cl)n1	-36.0%	0.0%	11.0	-2.0%	11.2%	7.7%
SMILES	BRCA1 expr up	RORgamma inh	Giardia kill	p53 reactivator	VP16 counter	ELG1 repair inh
N#CCC(=O)NN=C1CCCCCCCCCCC1	9.1%	-14.8%	6.3	-1.7%	-1.8%	?
Cn1nnc(NC(=S)NC(=O)c2cccc3ccccc23)n1	2.5%	1.12µM*	?	6.1%	3.55µM*	2.1%
COc1ccc(N(CC(=O)N/N=C/c2ccc3c(c2)OCO3)S(=O)(=O)c2ccc(NC(C)=O)cc2)cc1	-12.1%	16.2%	-10.9	-5.5%	-7.4%	?
CC(C)NC(=O)NC(=O)COC(=O)c1ncc(Cl)c(Cl)c1Cl	22.7%	-30.5%	-27.2	0.7%	27.0%	-1.0%
Cc1ccccc1NC(=S)N(Cc1cccs1)C1CCCCC1	-12.3%	12.6µM*	-4.4	1.2%	4.1%	-0.6%
Cn1cccc1C(=O)NNC(=O)COc1ccccc1F	12.6µM*	-38.3%	-7.2	?	-3.7%	?
Cc1ccc(NC(=O)c2cccc(S(=O)(=O)N(C)c3ccccc3)c2)cc1S(=O)(=O)N1CCOCC1	-53.0%	36.6%	-3.4	-8.7%	-6.4%	13µM*
N/C(=N\OC(=O)c1cc(-c2ccccc2)nc2ccccc12)c1ccccn1	-0.9%	1.0%	-22.6	7.3%	-6.9%	18.3µM*
COc1ccccc1N(C)S(=O)(=O)c1ccc(C(=O)Nc2ncc(C)s2)cc1	-15.1%	.	8.2	0.3%	.	?
COc1ccc2nc3oc(C(=O)NCc4cccs4)cc3cc2c1	7.5%	?	-7.6	-0.5%	-2.3%	23.3%
O=C(O)C(=O)Nc1ncn[nH]1	2.0%	.	.	.	.	.
S=C(NCC1CCCO1)N1CCN(c2nc(-c3ccc(Cl)cc3)cs2)CC1 (configuration not stated)	-76.3%	?	-7.3	-2.1%	?	11.6µM*
CC(C)[C@H](N[C@@H](C)c1ccccc1)c1c(O)ccc2ccccc12	-11.4%	40.0%	0.9	4.3%	-11.8%	-3.4%
Cc1ccc(NC(=O)Cc2nc(-c3c[nH]c(C(=O)N4CCCC4)c3)cs2)c(C)c1	-43.5%	.	4.6	-4.0%	.	16.4µM*
Cc1ccc(NCc2n[nH]c(=S)n2Cc2ccccc2)cc1Cl	-19.5%	3.98µM*	2.9	-1.2%	?	-1.2%
Cc1ccc(/C=N/NC(=O)CNC(=O)COc2ccc(Cl)cc2)o1	8.9%	-8.0%	-0.4	-5.0%	-0.8%	-1.5%
Cc1sc(NC(=O)C2C3CCC(O3)C2C(=O)O)nc1-c1ccc(CC(C)C)cc1 (configuration not stated)	?	-30.2%	-6.1	?	-4.9%	?
O=C(c1cc2ccccc2o1)N1CCCCCC1	8.91µM*	41.9%	3.5	?	-11.8%	?
COc1ccccc1N1CCN(C(=O)C2CCN(S(=O)(=O)c3ccccc3)CC2)CC1	7.1%	7.2%	-5.9	-4.7%	3.8%	-25.4%
C=CCn1c(COc2cccc(C)c2C)nnc1SCC(=O)N1CCN(c2ccccc2)CC1	-64.5%	?	-4.6	-14.1%	?	20.6µM*
O=C(C1CCN(c2nnc(N3CCCC3=O)s2)CC1)N1CCN(Cc2ccc3c(c2)OCO3)CC1	-27.1%	19.0%	8.7	12.1%	4.5%	13µM*
